# Screening data (PubChem)
# Rows were chosen to be rich in hits. Some 12% of all compounds tested hit in one or more screens of this group.
# L3MBTL1 block – blocks human L3MBTL1. Q9Y468. AlphaScreen L3MBTL1–H3K9me1 peptide binding. Potency, µM (titrated, usually from 57.1 µM), hits mostly inhibitors. actives 0.66% (n = 230,000); also: nearly all actives have a fitted effect of over 60% in size
#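 First, the protein-peptide complex forms for 30 min at room temperature (L3MBTL1 50 nM, biotinylated H3K9me1 peptide 75 nM). Next, compounds are pin-transferred and incubated 30 min. Finally, AlphaScreen beads are added and read after 30 min.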
# G9a block – G9a (human) methyltransferase inhibition; Q96KQ7; Potency, µM (titrated, usually from 102 µM), most hits filed as inhibitors; G9a H3K9 monomethylation, AlphaScreen, 2 h; actives 8.8% (n = 350,000); also: nearly all actives have a fitted effect of over 75% in size
# Target sequence (Q96KQ7 913-1193 limits assumed): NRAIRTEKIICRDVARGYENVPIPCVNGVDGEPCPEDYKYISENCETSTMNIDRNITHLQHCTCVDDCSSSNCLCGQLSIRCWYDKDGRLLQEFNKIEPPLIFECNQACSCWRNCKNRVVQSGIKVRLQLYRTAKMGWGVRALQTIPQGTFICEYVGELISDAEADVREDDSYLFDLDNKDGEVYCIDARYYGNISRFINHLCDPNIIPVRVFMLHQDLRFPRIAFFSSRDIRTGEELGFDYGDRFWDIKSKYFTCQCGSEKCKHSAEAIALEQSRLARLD
#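 Methyltransferase reactions run at room temperature for 2 h (20 nM enzyme, 500 nM biotin-H3K9 peptide, 20 uM SAM) after a 15 min compound preincubation; product detected by AlphaScreen beads and anti-H3K9me1 antibody.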
# Sfp PPTase inh – blocks B. subtilis Sfp PPTase activity | AID 1490 | Q9F4F7 | Biochemical Sfp PPTase activity, qHTS | Potency, µM, hits mostly inhibitors | actives 3.5% (n = 310,000);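 also: the enzyme is Sfp with the accession as filed and its product quenches rhodamine fluorescence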
#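 Step 1, compound plus 15 nM Sfp-PPTase, 15 min, room temperature. Step 2, add rhodamine-CoA (5 uM) and BHQ-2-YbbR (12.5 uM). Step 3, read 525/598 nm fluorescence at 0 and 30 min.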
# JMJD2A Tudor – blocks the human JMJD2A Tudor domain; O75164; AlphaScreen JMJD2A-Tudor / H3K4me3 peptide binding; Potency, µM (highest dose often 114 µM), usual class: inhibitors; actives 4.4% (n = 390,000); AID 504339; also: nearly all actives have a fitted effect of over 50% in size
# HP1b chromo inh – HP1-beta chromodomain-methylated histone interaction inhibition. P83916. AlphaScreen HP1-beta / biotin-H3K9me3 peptide binding. Potency, µM (doses to about 114 µM), hits mostly inhibitors. actives 0.56% (n = 390,000); also: nearly all actives have a fitted effect of over 70% in size
# Target sequence (P83916 whole entry, looked up): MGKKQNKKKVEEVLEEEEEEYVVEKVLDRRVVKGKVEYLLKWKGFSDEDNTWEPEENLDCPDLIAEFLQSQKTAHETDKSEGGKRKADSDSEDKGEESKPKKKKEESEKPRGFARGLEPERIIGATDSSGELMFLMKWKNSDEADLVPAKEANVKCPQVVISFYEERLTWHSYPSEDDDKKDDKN
#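 AlphaScreen: HP1-beta (50 nM) preformed 30 min with biotin-H3(1-18)K9me3 peptide (50 nM) in PBS pH 7.4, 0.01% Tween-20. Compound added for 30 min at RT, then streptavidin donor/nickel chelate acceptor beads (10 ug/mL) for 30 min.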
# BAZ2B inh – inhibitors of human BAZ2B bromodomain; AlphaScreen BAZ2B-H3K14Ac peptide displacement; actives 4.4% (n = 360,000); Q9UIF8; Potency, µM (titrated, usually from 114 µM), usual class: inhibitors; also: nearly all actives have a fitted effect of over 60% in size
#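 In this displacement format the biotinylated H3(5-23) peptide acetylated at Lys14 serves as ligand at 50 nM, with BAZ2B at 50 nM in PBS pH 7.4 containing 0.01% Tween-20. Donor and acceptor beads are 10 ug/mL final.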
# A number is an active result; . = inactive; ? = inconclusive; / = no result shown; [ ] = another dose, or the depositor's remark. Calls follow the shape of the dose curve; as a rule, active = well fitted curve in the direction sought with a large enough effect; inconclusive = small, poorly fitted or top-dose-only effect, or another doubt; inactive = no such curve, though single readings can be large; an effect the other way counts as inactive or inconclusive.
SMILES,L3MBTL1 block,G9a block,Sfp PPTase inh,JMJD2A Tudor,HP1b chromo inh,BAZ2B inh
COCCn1c(C)cc(C(=O)COC(=O)c2ccc3ncsc3c2)c1C,/,.[12.7 µM],.,?,.,56.2µM
CCCc1nn2c(=O)cc(COC(=O)c3cccc(NC(=O)COc4ccc(F)cc4)c3)nc2s1,/,.[12.7 µM],/,.,.,.
CCOc1ccc2oc(C(=O)OC(C(=O)NC(N)=O)C(C)C)c(C)c2c1 (stereo not given),.,.,.,.,.,.
Cc1cccc(NC(=O)c2ccc(NCCO)c([N+](=O)[O-])c2)n1,/,.,.,.,.,89µM
Cc1noc(COc2ccccc2OCC(N)=O)n1,/,/,/,.,.,/
O=C(CN1CCCC1)N1CCCC(c2ccc(F)cc2)c2ccc(F)cc21 (stereo not given),.,28.2µM,.,0.891µM,?,.
N#Cc1c(NC(=O)c2ccc([N+](=O)[O-])o2)sc2c1CCC2,/,32µM,.,?,?,40µM
CCC(CC)c1nnc(NC(=O)c2c(-c3ccccc3)noc2C)s1,.,40µM,.,.,.,.
O=C(N/N=C\c1ccc(Oc2ccccc2)cc1)c1csnn1,.,0.891µM,.,.,.,.
S=c1[nH]ncn1NCc1ccc(Cl)cc1Cl,.,2.82µM,.,31.6µM,.,.
CC(C)(C)OC(=O)Cc1nnc(C(C(=O)OCc2ccccc2)c2ccccc2)o1 (stereo not given),/,/,/,.,/,/
Cc1ccc(NC2=C(NC(=O)c3ccccc3)C(=O)c3ccccc3C2=O)cc1Cl,?,2.2µM,10µM,14µM,45µM,14µM
CCO[C@@H]1OC(C(=O)NCc2ccccc2)=C[C@H](c2ccc(Br)cc2)[C@H]1CCCO,.,.,.,.,.,.
Cc1cc(OCC(=O)Nc2ncn[nH]2)ccc1Cl,.,.[2.33 µM],/,?,.,45µM
COc1cc(C=C2C(=O)OC(c3ccccc3)OC2=O)cc(Br)c1O (stereo not given),/,?,.,.,.,.
Cc1cc2n(n1)CCCN2C(=O)Nc1ccc(F)c(Cl)c1,/,.,/,.,.,.
CC(=O)Nc1cc(-c2ccccc2)ccc1O,.,28µM,.,.,.,.
Cc1ccc(NS(=O)(=O)c2coc(C(N)=O)c2)cc1F,.,.,.,?,.,.
CCc1cccc(C)c1NC(=O)CCCN1C(=O)CN(C)C1=O,.,?,/,.,.,.
Clc1ccc2nc(CN3CCCCC3)cn2c1,.,50µM,.,.,.,.
COC(=O)N1C(=O)[C@@](CC(C)C)(c2ccccc2)N1C(=O)OC,.,50µM,.,/,/,.
Cc1ccc(NS(=O)(=O)c2ccc3[nH]c4c(c3c2)CCCC4)cc1N(C)C,/,?,/,35µM,?,32µM
Cc1ccc(C(=O)Nc2ccc3c(c2)C(=O)N(C)C3=O)c(C)c1,.,.,.,.,.,.
COC(=O)C1=C(C(=O)OC)[C@@H]2N(Cc3ccccc3)c3ccccc3[C@@]23C[C@@H](C(=O)OC)N(S(=O)(=O)c2ccc([N+](=O)[O-])cc2)C3=N1,/,/,.,/,/,/
COc1ccc(NC(=S)NCCc2ccccc2OC)c(OC)c1,/,?,89µM,?,.,?
SMILES,L3MBTL1 block,G9a block,Sfp PPTase inh,JMJD2A Tudor,HP1b chromo inh,BAZ2B inh
CCCCNC(=S)NCCN1CCCCC1,.,2µM,56µM,1.6µM,?,.
COc1cc(/C=N/NC(=S)N/N=C/c2cc(OC)c(OC)c(OC)c2)cc(OC)c1OC,.,?,.,?,.,.
CC1CCCCC1NC(=S)NC(=O)c1ccccc1Cl (stereo not given),.,/,/,.,.,/
O=C(COC(=O)[C@@H]1CC(O)CN1S(=O)(=O)c1ccc(Cl)cc1)NC(=O)NCc1ccccc1 (stereo not given in full),.,.[0.501 µM],/,.,.,.
CCOC(=O)C(C)Sc1nc(-c2ccco2)cc(C(F)(F)F)c1C#N (stereo not given),.,40µM,.,.,.,.
Cc1ccc(O)c(C(=O)c2cc(C#N)c(=O)n(-c3nccs3)c2)c1,.,/,50µM,.,.,.
COc1ccc(C(=O)N2CCCC(Nc3ccc(C(C)C)cc3)C2)c(OC)n1 (stereo not given),/,?,.,?,.,?
